Bioassay records from PubChem.
Shiga inhibitor: Shiga toxin inhibition | Vero cells, Shiga toxin protein synthesis inhibition reporter | inhibition, % at 38.7 µM | 9.2% of 290,000 active | AID 2315; in the data active means inhibition mostly above about 28%, no sharp cut-off; inactive means mostly below about 43%; further: 0% is about no effect
Pf growth 48h: inhibits P. falciparum growth in the first generation, 48 h; 5.9% of 310,000 active; P. falciparum luciferase growth in erythrocytes, 48 h; Potency, µM (series often up to 28.7 µM), inactives show at the highest dose activity change, negative = inhibition, actives largely listed as inhibitors; further: potency means the concentration at half of the fitted maximal effect; on the % scale 0 is the no-effect control and ±100 the full control effect
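Erythrocytes infected with P. falciparum carrying an integrated firefly luciferase reporter (2% hematocrit, 0.1% parasitemia final) were exposed to compounds in RPMI 1640 with 0.5% Albumax at 37 C, 5% CO2. Growth inhibition was scored as reduced luminescence.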
CHX counter: affects cycloheximide protein synthesis inhibition readout, counter-screen. AID 2314. cell reporter, cycloheximide protein synthesis inhibition counterscreen. max response, %. 12% of 300,000 active; in the data active means max response mostly above about 13%, no sharp cut-off; inactive means mostly below about 14%; further: read at 38.3 µM for the half of the compounds with a filed dose; 0% is about no effect
NS1 function inh: blocks influenza NS1 protein function. Potency, µM (highest dose often 46.1 µM), without a hit: top-dose activity, positive = more growth. 0.4% of 270,000 active. AID 2326; calls by dose curve; further: potency means the concentration at half of the fitted maximal effect; actives are rising curves; nearly all actives have a fitted effect of over 50% in size
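OD600 was taken as the measure of yeast growth restored by compound in an NS1-expressing S. cerevisiae strain. Cells had been washed out of glucose medium and diluted 1:100 into galactose -URA medium, pH 6.0.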
Pf growth 96h: inhibits malaria parasite growth, 96 h; P. falciparum luciferase reporter growth, 96 h; Potency, µM (titrated, usually from 28.7 µM), inactives show at the top dose activity change, negative = inhibition, hits mostly inhibitors; 6.9% of 320,000 active; AID 504834; further: potency means the concentration at half of the fitted maximal effect; on the % scale 0 is the no-effect control and ±100 the full control effect
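Delayed-death screen, second-generation endpoint: infected erythrocytes, 2% hematocrit, 0.05% parasitemia final; 96 hours at 37 C, 5% CO2; luciferase detection reagent; luminescence decrease equals reduced growth.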
Sm TGR inh: S. mansoni TGR enzyme inhibition | Q962Y6 | 3% of 360,000 active | Potency, µM (series often up to 114 µM), inactives show top-dose activity change, negative = inhibition, usual class: inhibitors | purified TGR, DTNB reduction, TNB absorbance 405 nm | AID 485364; further: potency means the concentration at half of the fitted maximal effect; on the % scale 0 is the no-effect control and ±100 the full control effect; nearly all actives have a fitted effect of over 60% in size
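Kinetic colorimetric format: TGR-catalysed, NADPH-driven DTNB reduction monitored via TNB absorbance. Enzyme dispensed at 20 nM; compound exposure 15 min at room temperature before reaction start.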
* hit, by the source's call; ? = inconclusive; · = no result shown. Rows were chosen to be rich in hits. Some 21% of all compounds tested hit in one or more screens of this group. Unless noted, the call rests on the fitted dose curve; in most records, active means well fitted curve in the direction sought with a large enough effect; inconclusive means small, poorly fitted or top-dose-only effect, or another doubt; inactive means no such curve, though single readings can be large; an effect the other way counts as inactive or inconclusive.

SMILES	Shiga inhibitor	Pf growth 48h	CHX counter	NS1 function inh	Pf growth 96h	Sm TGR inh
S=c1[nH]nc(-c2ccc(Cl)cc2)n1/N=C/C=C/c1ccco1	-7	-11%	-2	5%	8%	40µM*
CCOc1cc(NS(=O)(=O)c2ccccc2)c(OCC)cc1NC(=O)c1ccco1	-14	-13%	1	5%	·	32µM*
S=C(NCC1CCCO1)Nc1ccc(Cl)cc1 (configuration not stated)	56	14%	16*	29%	90%	?
Nc1ccn(Cc2cccc(F)c2)n1	11	12%	-5	0%	?	0%
COc1ccc(NC(=O)c2cnc3cc(C)ccn3c2=O)c(OC)c1	·	·	·	·	·	3%
CCOC(=O)c1c(C)oc2nc(C)nc(NCCc3ccc(OCC)cc3)c12	·	·	·	·	·	5%
N/C(=N\OC(=O)/C=C/c1ccccc1)c1ccc(Cl)cc1	17	-11%	16*	-4%	?	9%
O=c1oc(-c2ccccc2NS(=O)(=O)c2ccc3ccccc3c2)nc2ccccc12	-10	5%	-4	23%	10µM*	-2%
Cc1ccccc1NC(=O)n1ncc2cc(Cl)ccc21	29	35%	21*	-6%	-29%	-8%
COc1ccccc1C(=O)N/C(=C\c1ccccc1)C(=O)NC(C)C(=O)O (configuration not stated)	-13	21%	-3	?	9.3µM*	28%
Cc1ccc(Nc2nnc(SCC(=O)Nc3cccc(S(=O)(=O)N4CCCCC4)c3)s2)cc1	5	-9%	53*	-18%	?	-3%
CCOc1ccc(S(=O)(=O)c2c[nH]c3ccccc3c2=O)cc1	-2	-25%	3	2%	8%	32%
CC1(C)CC2CC(C)(CN2S(=O)(=O)c2ccc(C(=O)Nc3cc(S(=O)(=O)N4CCOCC4)ccc3Cl)cc2)C1 (configuration not stated)	17	3.7µM*	-2	?	2.6µM*	-6%
COc1ccc(S(=O)(=O)Nc2nc3ccccc3nc2Nc2cccc(C(=O)O)c2)cc1	-3	6%	-2	-9%	-17%	-2%
COc1ccc(C(=O)Nc2cc(-c3nc4ncccc4o3)ccc2C)cc1Br	·	·	·	·	·	-10%
COc1ccc(C2=NC(c3ccc(Cl)cc3)C(c3ccc(Cl)cc3)N2C(=O)N2CCNC(=O)C2)c(OC(C)C)c1 (configuration not stated)	-4	·	-2	·	·	·
CC(C)n1c(O)c(N=Nc2ccc(Cl)c(C(=O)O)c2)c2ccccc21	-3	-3%	-4	-54%	-16%	5%
O=C(CC12CC3CC(CC(C3)C1)C2)NCC(c1ccc(F)cc1)N1CCOCC1 (configuration not stated)	-8	12µM*	-4	·	12µM*	5%
COc1ccc(-c2nc3c(n2O)CCc2c-3no[n+]2[O-])cc1	23	61%	13*	-9%	50%	0%
CCCCOc1ccc(S(=O)(=O)n2nc(C)c(S(=O)(=O)N3CCC(C)CC3)c2C)cc1	·	·	·	·	·	2%
Cc1ccc(C(=O)c2cc([N+](=O)[O-])ccc2N2CCOCC2)c(C)c1	-20	?	-1	13%	10µM*	11%
COc1ccc(-c2nnc(SCC(=O)NC(=O)NCc3ccco3)o2)cc1	14	-4%	9.4*	6%	56%	-3%
CCOC(=O)C1CCCN(CC(=O)Nc2c(F)c(F)c(F)c(F)c2F)C1 (configuration not stated)	-8	0%	-5	-15%	?	0%
COC(CNC(=O)c1ccc2nc(-c3cccs3)c(-c3cccs3)nc2c1)OC	-9	2%	-4	-7%	?	4%
COc1ccc2oc(C(=O)OCC(=O)N(CCC#N)c3ccccc3)c(C)c2c1	-28	?	-3	6%	?	-10%
COc1ccc(C(=S)NCS(=O)(=O)c2ccc(C)cc2)cc1	7	10%	2	1%	7%	2.5µM*
CCCn1c(NC(=O)c2cccc(S(=O)(=O)N3CCCC3)c2)nc2ccccc21	0	?	-8	-33%	9.3µM*	4%
CCn1c(=O)n(-c2ccc(F)c(Cl)c2)c(=O)c2c3c(sc21)CN(C(C)=O)CC3	·	·	·	·	·	2%
